Compound activity (PubChem BioAssay)
Rows were chosen to be rich in hits. Some 2.3% of all compounds tested hit in one or more screens of this group.
Mcl1-Noxa inh: Mcl-1/Noxa interaction inhibition; Q07820; TR-FRET Mcl-1/Noxa peptide binding, 2 h; inhibition, % at 21.7 µM; 1.5% of 220,000 active;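 active = compounds that cut the protein-peptide binding signal by more than 50% relative to plate controls in a single-dose test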;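 note: His-tagged Mcl-1 with rhodamine Noxa BH3 peptide and terbium anti-His antibody; 0% = Mcl-1 plus Noxa peptide wells and 100% = peptide-only wells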
GLD-1 TGE inh: GLD-1-TGE RNA interaction inhibition (C. elegans). 0.44% of 320,000 active. purified GLD-1 + fluorescein TGE RNA, fluorescence polarization. inhibition, % at 5.96 µM. Q17339;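 active = percent inhibition above a per-plate cutoff, the plate mean of test compounds plus 3 SD, cut at about 30% in these data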;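 note: 0% = DMSO wells with GLD-1 and probe and 100% = wells lacking GLD-1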
Bim-Mcl-1: inhibitors of Bim-Mcl-1 interaction, human | Q07820 | Bead-based flow cytometry, Bim peptide-Mcl-1 binding | inhibition, % at 10 µM | 0.1% of 190,000 active | AID 1009; in the data active = inhibition above about 40%;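 note: 0% = no compound tracer wells and 100% = peptide blocker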
Mcl1 Bid PPI: Mcl-1/Bid interaction inhibition; Q07820; inhibition, % at 21.7 µM; 0.97% of 220,000 active; TR-FRET Mcl-1/Bid-Dy647 peptide binding, 1536-well; AID 1021;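 active = compounds that cut the binding signal by more than half at the single screening dose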;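 note: His-tagged Mcl-1 with europium anti-His antibody binding Bid BH3 peptide; 0% = Mcl-1 plus peptide wells and 100% = peptide-only wells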
MCL1 BIM primary: inhibitors of human MCL1 binding to BIM-BH3 peptide | 0.68% of 320,000 active | GST-MCL1 / FITC-Bim-BH3 fluorescence polarization | AID 2057 | inhibition, % at 10.9 µM;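 active = inhibition above the mean inhibition of all tested compounds plus 3 SD, set per campaign, cut at about 40% in these data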;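 note: 0% = DMSO wells and 100% = unlabeled Bim-BH3 peptide control; higher means more loss of mP so more displacement of Bim peptide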
Bcl-xL primary: blocks human Bcl-xL binding to Bim BH3 peptide; Q07817; GST-Bcl-xL / FITC-Bim BH3 peptide fluorescence polarization; inhibition, % at 10.9 µM; 0.7% of 320,000 active;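 active = inhibition above the mean of all tested compounds plus 3 SD, cutoff set per campaign, cut at about 30% in these data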;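 note: 0% = DMSO wells and 100% = unlabeled Bim-BH3 peptide competitor; inhibitors lower millipolarization by displacing the labeled peptide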
Target sequence (Q07817 whole entry, looked up): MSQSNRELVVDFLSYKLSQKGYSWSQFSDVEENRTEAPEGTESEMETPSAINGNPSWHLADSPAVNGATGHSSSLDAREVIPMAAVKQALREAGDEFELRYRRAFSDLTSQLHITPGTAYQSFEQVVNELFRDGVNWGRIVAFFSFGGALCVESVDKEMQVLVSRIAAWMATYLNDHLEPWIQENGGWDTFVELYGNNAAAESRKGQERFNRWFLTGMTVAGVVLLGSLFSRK
* hit, by the source's call; nt = no result given.

SMILES	Mcl1-Noxa inh	GLD-1 TGE inh	Bim-Mcl-1	Mcl1 Bid PPI	MCL1 BIM primary	Bcl-xL primary
CC(C)CN(C(=O)CSc1nn(-c2ccc(Cl)cc2)c(=S)s1)C1CCS(=O)(=O)C1 (centres undefined)	0.0	7.5	-2.0	-1.7	-3.7	-1.6
Fc1cc2nc(-c3ccncc3)[nH]c2cc1F	-8.7	-0.5	1.0	71.2*	1.6	4.8
CCN(c1ccc(NC(=O)CN2C(=O)NC3(CCOc4ccccc43)C2=O)cc1)C(C)C (centres undefined)	65.8*	6.8	-2.0	12.2	1.3	3.3
Cc1c(C(=O)N2CCCCC2)c(S(=O)(=O)Nc2ccc(F)cc2F)c(C)n1C	nt	2.6	nt	nt	12.0	7.5
O=[N+]([O-])c1ccc(-c2c[nH]c(=S)[nH]2)cc1	95.3*	-3.8	nt	-36.2	11.7	11.3
COc1cc(/C=C(\CC(=O)O)c2nc3ccccc3s2)cc(OC)c1O	57.7*	-3.9	-1.0	18.9	15.3	17.4
COc1cc(C(=O)NC(=S)Nc2ccc3[nH]c(=O)[nH]c3c2)cc(OC)c1OC	nt	-1.4	nt	nt	12.5	10.3
Cc1cc(NC(=O)CSc2nc(-c3ccc(F)cc3)cs2)no1	85.7*	-9.3	1.0	-41.1	-6.9	-7.5
C=CCn1c(SCC(=O)Nc2sccc2C(N)=O)nc2sc(C)c(C)c2c1=O	3.1	-4.4	-3.0	52.3*	2.6	-2.2
Cc1nnc(Cn2cnc3c2c(=O)n(C)c(=O)n3C)o1	nt	-3.3	nt	nt	2.7	8.0
COc1ccc(Cc2nc(-c3ccc(Br)cc3)no2)cc1	57.7*	0.9	1.0	-5.7	-4.6	0.3
CCOC(=O)Cc1csc(NC(=O)CSc2nnnn2-c2ccc(C)c(C)c2)n1	-18.8	0.2	-3.0	80.5*	2.2	2.9
Nc1c(S(=O)(=O)c2cccc(Cl)c2)c2nc3ccccc3nc2n1/N=C/c1ccc(O)c(O)c1	63.5*	3.3	13.0	-12.1	13.1	4.5
CC(Cc1ccc(O)c(O)c1)C(C)Cc1ccc(O)c(O)c1 (centres undefined)	nt	15.0	nt	nt	38.2	31.0*
O=C(O)c1cccc(-n2cccc2/C=C2/SC(=O)N(CC(=O)N3CCCC3)C2=O)c1	nt	-3.8	nt	nt	13.1	5.2
COc1ccc2ccccc2c1C1CC(=O)N2CN(C3CCCCC3)CSC2=C1C#N (centres undefined)	62.6*	-5.0	-8.0	-6.3	-18.8	-25.1
S=C(NCCCN1CCOCC1)N(Cc1ccccc1)Cc1ccccc1	nt	-2.0	nt	nt	7.7	3.6
Cc1cccc2c3nc4ccccc4nc3n(C)c12	nt	13.6	nt	nt	40.4*	49.1*
COc1cc(/C=C2\SC(=S)N(C(C(=O)O)c3ccccc3)C2=O)ccc1O (centres undefined)	32.1	-50.6	nt	6.3	-0.3	-2.5
Cc1ccc(S(=O)(=O)/N=C(\CCl)N2CCOCC2)cc1	8.9	4.8	-4.0	67.1*	3.0	0.7
CCN(c1ccc(NC(=O)c2ccc(Cl)nc2)cc1)C(C)C	79.1*	-0.3	0.0	-61.4	-2.5	4.1
CCCN(CC(=O)Nc1ccccc1OC)C(=O)CCCN1C(=O)c2ccccc2C1=O	nt	8.6	nt	nt	3.9	0.2
O=C(NN1C(=O)C2C(C1=O)C1C=CC2C12CC2)c1ccc(Cl)cc1 (centres undefined)	32.4	4.0	nt	99.6*	-1.8	2.5
CCN(CC)c1ccc2c(Cl)cc(=O)oc2c1	12.2	-4.8	-3.0	17.3	4.9	12.1
O=C(CN1C(=O)NC2(CCc3ccccc3C2)C1=O)Nc1ccc(F)cc1 (centres undefined)	-11.7	3.2	-8.0	87.8*	3.1	4.2
CCOC(=O)N1CCN(C(=S)NC(=O)c2ccc(F)cc2)CC1	0.0	1.2	2.0	-22.3	-3.7	-2.5
Cc1cc(C)c(C)c(OCCCN(C)C)c1	24.7	8.3	-4.0	53.1*	-0.8	-0.9
CC(C)(C)c1ccc(C(=O)C2CCCN(C(=O)CCn3cncn3)C2)cc1 (centres undefined)	nt	2.4	nt	nt	-1.9	6.2
COC(=O)CSc1[nH]c2ccc(Br)cc2c1[N+](=O)[O-]	17.2	-2.4	0.0	-2.7	11.7	5.8
Cn1cc(C=O)c2cc(F)ccc21	0.6	1.9	2.0	-13.7	-13.7	2.4
